# These entries were drawn from the full list.
# aSyn 5UTR act: Activators via SNCA 5'UTR binding, MLPCN; alpha-synuclein 5'UTR reporter, activators screen; activity score, % (tested at 7.5 µM), hits read low; 300,000 compounds, 7.1% hits; AID 1814; in the data active = activity score below about -60%
# Active calls of the source: *.
SMILES,aSyn 5UTR act
CCN(CC)c1ccc(/C=N/Nc2ccccc2)c(O)c1,-62*
O=C(Nc1ccc(N2CCOCC2)c(Cl)c1)c1cc(F)c(F)cc1Cl,-64*
Cc1ccc(N/C=C/C(=O)c2ccco2)c(O)c1,-158*
COc1ccc(C(=O)COC(=O)c2cc(=O)[nH]c3ccccc23)c(OC)c1,-131*
CCN(CC)c1ccc(NC(=O)c2ccc3c(c2)OCO3)cc1,-133*
C=CC(C)N1C(=O)S/C(=C\c2ccc(N3CCOCC3)cc2C)C1=O (configuration not stated),-120*
COc1ccc(-c2cn(-c3ccccc3)c(=S)[nH]2)cc1OC,-100*
Cn1/c(=N/NC(=O)c2ccccc2Br)sc2ccccc21,-75*
CCOC(=O)N1CCN(C(=O)CSCc2ccccc2)CC1,-83*
C/C(=N/NC(=O)c1ccoc1C)c1cccc(NC(=O)C(F)(F)F)c1,-128*
CC(C)CC(NC(=O)C1CCC(C)CC1)C(=O)Nc1ccc2c(c1)OCCO2 (configuration not stated),-62*
CCN(CC)CCNC(=O)c1ccc2c(c1NCCO)C(=O)c1ccccc1C2=O,96
O=C(Nc1ccccc1F)c1ccc([N+](=O)[O-])s1,-115*
Clc1ccc(/C(Cc2nc3ccccc3[nH]2)=N\Nc2ccccc2)cc1,-115*
Cc1ccc2nc(SCC(=O)N3CCCC3)[nH]c2c1,-129*
COc1ccc(O)c(C(=O)c2cnn(-c3ccc(Cl)cc3)c2)c1,-75*
Cc1ccc(/C(N)=N/OC(=O)Cc2ccccc2)cc1,-130*
Cc1cccc(NC(=S)NC(=O)c2cccs2)n1,-140*
Cc1cccc(NC(=O)c2cc(=O)c3ccccc3o2)c1,-67*
COc1ccc(C(=O)CSc2nccn2C)c(OC)c1,-80*
O=C(Nc1nc2ccccc2[nH]1)c1cc(F)cc(F)c1,-148*
CNC(=O)c1ccsc1NC(=O)c1sc2ccccc2c1Cl,-168*
Nc1nc(-c2ccc(Br)cc2)cs1,-99*
C/C(CC(=O)Nc1cc(C)ccn1)=N\NC(=O)c1cccc(C)c1O,-63*
CCCCNC(=O)CCC(=O)Nc1ccc2nc(N3CCC(C)CC3)cc(C)c2c1,-69*
SMILES,aSyn 5UTR act
C/C(=N/N=C(/C)c1cccs1)c1cccs1,-119*
O=C(Nc1ccc(OC(F)(F)F)cc1)c1ccc2nccnc2c1,-112*
CCC(CC)NC(=O)c1cc2c(C)nn(Cc3ccccc3Cl)c2s1,71
COCC(=O)Nc1nc(-c2ccc([N+](=O)[O-])cc2)cs1,-70*
O=C(/C=C/c1ccccc1)NC(=S)Nc1ccc(N2CCOCC2)cc1,-79*
CCCC[n+]1c(-c2ccc(Cl)cc2Cl)csc1Nc1ccccc1,-128*
Clc1cccc(/C=N\Nc2nccs2)c1,-168*
CCOC(=O)c1ccc(NC(=S)Nc2ccc(Br)cc2N)cc1,-114*
COC(=O)c1ccc(CO/N=C2\CCCc3nonc32)cc1,-122*
O=C(N=C1N=C2C=CC(Br)=CN2Cc2ccccc21)c1ccc([N+](=O)[O-])cc1[N+](=O)[O-],-106*
COC(=O)/C(C#N)=C1/C=Cc2ccccc2N1,-99*
CC12CCC(C(=O)Nc3nc4ccc(Br)cc4s3)(OC1=O)C2(C)C (configuration not stated),-92*
COc1ccc(-c2nnc(NC(=O)c3ccc4c(c3)OCCO4)o2)cc1,105
Cc1cc(Cl)ccc1NC(=O)c1ccc2c(c1)OCO2,-231*
O=S(=O)(Nc1cccc(-c2ccc(N3CCCCCC3)nn2)c1)c1cccc(F)c1,-108*
CCN(CC)C(=O)c1cc(-c2ccccc2OC)on1,-125*
CCCn1c(=O)c(C(=O)N/N=C/c2ccccc2F)c(O)c2ccccc21,-95*
Cc1cccc(COc2ccc(/C=N/NC(=O)c3nnn(-c4nonc4N)c3COc3ccc(F)cc3)cc2)c1,-159*
O=C(/C=C/Nc1ccc([N+](=O)[O-])cc1Br)c1cccc2ccccc12,-163*
CCN(C(=O)C1=COCCO1)c1nc2c(C)cccc2s1,-84*
CC1CC1C(=O)OCC(=O)NC(=O)NC12CC3CC(CC(C3)C1)C2 (configuration not stated),-118*
O=C(Nc1ccc([N+](=O)[O-])cc1)Nc1ccon1,74
S=C(NCCc1ccccc1)NN=C1CCCCCC1,-159*
CC1CCCC(C)N1C(=O)c1cc(-c2cccs2)on1 (configuration not stated),-137*
O=C(NC1=NCCS1)c1csc2ccccc12,-183*
SMILES,aSyn 5UTR act
O=C(Nc1ccc(N2CCCC2)cc1)c1ccccc1F,-80*
Nc1ccc(-n2cc(-c3ccccc3)[nH]c2=S)cc1,-86*
Cc1cc(C(=O)CSc2nnnn2C)c(C)n1Cc1ccco1,-109*
CC(=O)N1CCC(=NNc2nc3ccccc3[nH]2)CC1,-66*
O=C(OCc1nc2ccccc2s1)c1cc2ccccc2oc1=O,-100*
Cc1ccc(C2/C(=C(/O)c3cnn(-c4ccccc4)c3C)C(=O)C(=O)N2CCCN2CCOCC2)o1 (configuration not stated),-111*
COc1ccc(-c2cc(C(=O)Nc3cccnc3)no2)cc1OC,-187*
COc1cc(C(=O)Nc2ccc(N(C)C)cc2)cc(OC)c1OC,-99*
COc1ccc(Oc2nccc(-c3ccccc3)c2C#N)cc1,-185*
CC1CCN(C(=O)COC(=O)c2ccc3c(c2)OCO3)CC1,-118*
CC(=O)c1ccc(NC(=O)c2cccs2)cc1,-88*
Cc1ccc2nsnc2c1S(=O)(=O)N(CCO)Cc1cc2cc3c(cc2[nH]c1=O)OCCO3,-90*
O=C(Nc1ccc(Cl)cc1)c1ccc2c(=O)n3c(nc2c1)CCCCC3,-120*
COC(=O)c1ccc(COc2ccccc2/C=C(\C#N)C(=O)Nc2ccc(C)cc2)cc1,-154*
CCCCOC(=O)Nc1cccc(Cl)c1C,-104*
CC(C)(C)n1ncc2c(=O)n(CC(=O)NC3CCCCC3)cnc21,-108*
CNc1nc(-c2ccc([N+](=O)[O-])cc2)cs1,-135*
COC(=O)c1sccc1NC(=O)COc1ccc(F)cc1Cl,-99*
Cc1cc(C)n2nc(Nc3ccccc3)cc2n1,-165*
COc1cc(/C=C/c2cc[n+](C)cc2)ccc1OCC(=O)Nc1ccccc1,-76*
O=C(Nc1ccc2c(c1)CCC2)Nc1ccccc1Cl,-110*
c1ccc(N2CCN(c3ccccc3)C2c2cccs2)cc1,-108*
COc1ccc(NC(=O)N2CCCC(c3nc(-c4ccc(C(C)C)cc4)no3)C2)cc1 (configuration not stated),-164*
Cc1ccc2[nH]c(C)c(/C=N/Nc3nc4ccccc4s3)c2c1,-140*
C/C(=N\Nc1ccc(C(=O)O)cc1)c1ccc(S(=O)(=O)NCc2ccco2)cc1,-75*
SMILES,aSyn 5UTR act
Cc1ccnc(SCC(=O)c2ccc(Br)cc2)c1C#N,-198*
CC(=O)Nc1ccc(SCc2ncc(-c3ccccc3)o2)cc1,-130*
CC1(CC(=O)N/N=C/c2ccc(OCc3ccc(Cl)cc3Cl)cc2)OCCCO1,-106*
N/C(=N\OC(=O)c1ccoc1)c1ccc(Br)cc1,-111*
CS(=O)(=O)N1CCc2cc(C(=O)Nc3ccccc3Cl)ccc21,-96*
CC1(C)N=C(N)N=C(N)N1c1ccc(OCCCOc2ccccc2)c(Cl)c1,78
C/C(=N\NC(=O)C(N)=O)c1ccc(NC(=O)c2cccs2)cc1,-140*
CCCCc1ccc(Nc2ncccc2C#N)cc1,-87*
COc1ccc(C(=O)Nc2ccc3c(c2)OCCO3)cc1[N+](=O)[O-],-94*
Cc1ccc(N2CCN(c3ccc(NCc4nc5ccccc5n4C)cc3)CC2)cc1,-89*
CC(=O)c1ccc(-n2c(C)ccc2-c2ccccc2)cc1,-109*
CCCn1nnc(NC(=O)c2ccc(-c3ccccc3)cc2)n1,-218*
O=C(N/N=C/c1c[nH]c2ccccc12)c1cccs1,-127*
